Screening results as filed in PubChem BioAssay.
This excerpt belongs to a sample that is enriched for hits.
Shiga inhibitor = blocks Shiga toxin action in Vero cells; Vero cells, Shiga toxin protein synthesis inhibition reporter; AID 2315; inhibition, % at 38.7 µM; actives 9.2% (n = 290,000); in the data active = inhibition mostly above about 28%, no sharp cut-off; inactive = mostly below about 43%
Tb PYK inh = blocks Trypanosoma brucei pyruvate kinase | TbPYK enzyme, Kinase-Glo Plus ATP luminescence, 45 min | Potency, µM (top dose mostly 76.8 µM), actives largely listed as inhibitors | actives 0.12% (n = 410,000) | Q57TT1 | AID 624173; also: nearly all actives have a fitted effect of over 50% in size
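Readout: single end-point luminescence (Kinase-Glo Plus, 10 min). Reaction conditions were TbPYK/substrate plus 130 uM ADP, 45 min at RT, pH 7.2 TEA buffer. No-enzyme wells served as controls, and data were normalized before concentration-response fitting.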
LmPK inh = blocks Leishmania mexicana pyruvate kinase activity. Q27686. purified LmPK, Kinase-Glo ATP luminescence, 1 h. Potency, µM (series often up to 57.5 µM), actives largely listed as inhibitors. actives 0.37% (n = 290,000)
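qHTS format; LmPK 0.1 nM; substrates PEP 0.5 mM and ADP 0.1 mM. One-hour room-temperature incubation, then coupled luciferase luminescence; 0.5 nM enzyme wells mark activation.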
FBPA Giardia inh = Giardia lamblia aldolase inhibition; purified Giardia FBPA; Potency, µM (top dose mostly 59.6 µM), hits mostly inhibitors; actives 0.71% (n = 290,000); also: nearly all actives have a fitted effect of over 55% in size
Target sequence (A8B2U2 whole entry, looked up): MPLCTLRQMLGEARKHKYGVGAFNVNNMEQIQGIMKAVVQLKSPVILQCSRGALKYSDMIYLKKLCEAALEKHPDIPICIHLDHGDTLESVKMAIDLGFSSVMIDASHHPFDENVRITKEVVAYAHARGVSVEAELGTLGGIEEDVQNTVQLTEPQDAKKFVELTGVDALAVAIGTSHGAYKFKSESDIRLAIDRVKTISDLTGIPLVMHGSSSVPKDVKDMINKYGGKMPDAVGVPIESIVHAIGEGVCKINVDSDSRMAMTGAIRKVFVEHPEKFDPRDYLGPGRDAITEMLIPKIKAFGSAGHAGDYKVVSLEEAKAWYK
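40 nM FBPA preincubated 10 min at RT with compound (up to 57.5 uM final), then substrate plus GAPDH/TPI/NAD/arsenate coupling and diaphorase/resazurin added. Fluorescence read after 20 min at RT, 525/598 nm.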
Sm TGR block = inhibitors of Schistosoma mansoni thioredoxin glutathione reductase. Q962Y6. Potency, µM (doses to about 114 µM), actives largely listed as inhibitors. actives 3% (n = 360,000). AID 485364. purified TGR, DTNB reduction, TNB absorbance 405 nm; also: nearly all actives have a fitted effect of over 60% in size
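TGR 20 nM + NADPH 100 uM (dispensed conc.), cpd preinc 15 min RT; start with NADPH (500 uM addition) then DTNB (15 mM addition). Kinetic TNB absorbance, 405 nm filter. Four-parameter Hill fit across titration.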
Cycloheximide cs = affects cycloheximide protein synthesis inhibition readout, counter-screen; cell reporter, cycloheximide protein synthesis inhibition counterscreen; max response, %; actives 12% (n = 300,000); AID 2314; in the data active = max response mostly above about 13%, no sharp cut-off; inactive = mostly below about 14%; also: read at 38.3 µM for the half of the compounds with a filed dose
Numbers stand for hits; - = inactive; ? = inconclusive; . = no result shown. Unless noted, calls follow the shape of the dose curve; as a rule, active = well fitted curve in the direction sought with a large enough effect; inconclusive = small, poorly fitted or top-dose-only effect, or another doubt; inactive = no such curve, though single readings can be large; an effect the other way counts as inactive or inconclusive.

SMILES	Shiga inhibitor	Tb PYK inh	LmPK inh	FBPA Giardia inh	Sm TGR block	Cycloheximide cs
O=C(CSc1ccccn1)Nc1nc2ccc(Br)cc2s1	-	-	-	-	-	25
CCN(C(=O)c1c(C)noc1C)c1c(N)n(Cc2ccccc2)c(=O)[nH]c1=O	.	-	.	.	-	.
O=S1(=O)C[C@H](N2CCC[C@@H]2CO)[C@@H](COCc2ccccc2)N1	.	-	.	.	.	.
O=C1/C(=C/c2ccccc2)Oc2cc(OC(=O)N3CCOCC3)ccc21	-	-	-	-	-	19
O=C(Cc1cccs1)Nc1ccc(C(=O)O)cc1	-	-	-	-	-	-
COc1ccc(OCC(=O)C2CC2)c(C#N)c1	-	-	-	-	-	27
Cc1cc(=O)[nH]c(SCCc2ccccc2)n1	-	-	-	-	-	-
Cc1cc(C)cc(NC(=O)Nc2ccc3c(c2)CCC3)c1	-	-	-	.	-	-
Cc1ccc(C(=O)CC(=O)COc2ccc(Cl)cc2)cc1	-	-	-	-	-	17.5
O=C(O)c1ccc(OCCCCCCOC2CCCCO2)cc1 (stereo not given)	-	-	-	-	-	-
Cc1nn(C(C)C(=O)NC2CC2)c(=O)c2nn(-c3ccccc3)c(C)c12 (stereo not given)	-	-	-	.	-	-
Cc1noc(C)c1-c1nc(CSc2ccccc2)no1	-	-	-	-	-	20.9
O=C(CC(Nc1ccc(F)cc1)c1ccccc1)c1ccccc1 (stereo not given)	91.2	-	-	-	-	31.2
Cc1cccc(NC(=O)c2cccnc2)c1	-	-	-	-	-	-
CC1CCCN(C(=O)Nc2ccc(Br)cc2Cl)C1 (stereo not given)	96	-	-	-	.	45
O=C(CSc1nnc(-c2ccccc2F)o1)N1CCCC1	85.7	-	-	-	-	26.3
COc1ccc(/C=C/C(=O)NC(=S)NNC(=O)c2cnccn2)cc1	-	-	-	-	-	-
Cn1nnnc1SCCCNCc1cccc(OCc2ccccc2F)c1	.	-	.	.	-	.
CCOCCCn1c(-c2ccc(Cl)cc2)n[nH]c1=S	-	8.9µM	?	-	-	-
O=S(=O)(c1ccccc1)N1N=C(c2ccccc2)CC1c1ccccc1 (stereo not given)	-	-	-	-	-	-
CC(C)COc1ccc(/C(O)=C2/C(=O)C(=O)N(CCN(C)C)C2c2ccncc2)cc1 (stereo not given)	-	-	-	-	-	-
C[N+]1=C(/C=C/Nc2ccccc2Cl)C(C)(C)c2ccccc21	-	-	-	-	-	-
CCN(CCn1cccn1)C(=O)CCc1nnc(CCCc2ccccc2)o1	99	-	-	-	-	36
Cc1ccc(S(=O)(=O)Cc2ccc(C(=O)NCc3ccc4c(c3)OCO4)o2)cc1	-	-	-	-	25.1µM	-
CC1(c2ccccc2)CC(c2ccccc2)=Nc2ccccc2N1 (stereo not given)	91	-	-	-	?	57
SMILES	Shiga inhibitor	Tb PYK inh	LmPK inh	FBPA Giardia inh	Sm TGR block	Cycloheximide cs
CCOC(=O)c1ccc2[nH]c3ccccc3c2c1	63	-	-	-	-	37
COc1cc(CN2CCC(C(=O)NCCC(C)C)CC2)ccc1OCc1ccccc1	100.6	-	-	-	-	25.5
O=c1[nH]ncc(N/N=C/c2ccccc2)c1Cl	-	-	-	-	-	-
COc1cccc(-c2csc(NC(C)=O)n2)c1	87.3	-	-	-	-	47.1
CNc1ncncc1-c1c(C)noc1C	.	.	.	-	.	.
CCN(C(=O)CSc1nc2ccccc2n1Cc1cc(C)ccc1C)c1ccccc1	.	-	.	.	-	.
O=C(O)c1cccc(NC(=O)c2cccc(S(=O)(=O)N3CCCCC3)c2)c1	-	-	-	-	-	-
Cc1cccc(/C=N/n2c(-c3ccccn3)n[nH]c2=S)c1	47	.	-	-	-	35
COc1cccc(CN(C)C(=O)Cn2cc(C)c(=O)[nH]c2=O)c1	.	-	.	.	.	.
c1ccc2c(CN3CCCCCC3)c[nH]c2c1	73	-	-	-	-	39
COc1ccc(C(C(=O)NCc2ccccc2)N(C(=O)Cn2nnc3ccccc32)c2ccc(OC)cc2)cc1 (stereo not given)	.	-	.	.	-	.
CC1Cc2ccccc2N1C(=O)COC(=O)c1ccc(N(C)C)cc1 (stereo not given)	.	-	.	.	-	.
CN(C)C(=O)CCc1ccc2c3c([nH]c2c1)[C@]1(C)[C@@H](C(=O)N2CCOCC2)C[C@H](CC(=O)NCCN2CCOCC2)C(=O)N1CC3	.	-	.	.	.	.
CC(Cl)C(=O)c1ccc2c(c1)CCN2C(=O)C1CC1 (stereo not given)	-	-	-	-	?	20.8
Cc1cccc(-c2noc(-c3ccoc3C)n2)c1	100	-	?	-	-	35
Cc1ccc2nc(NC(=S)NC(=O)c3cccs3)sc2c1	102.0	-	-	-	-	47.5
N/C(=N\OC(=O)c1ccc(F)cc1)c1cccc([N+](=O)[O-])c1	56.9	-	-	-	-	31.1
COc1ccc(OC)c(/C=N/NC(=O)c2[nH]ncc2Br)c1	72	-	-	-	-	43
CCOc1ccc(NC(=O)Cn2c(=O)n(Cc3ccc(C(=O)NCc4ccc5c(c4)OCO5)cc3)c(=O)c3ccccc32)cc1	.	-	.	.	-	.
CCOc1ccc(CNC(=O)c2ccc(CSc3nc4ccncc4n3Cc3ccc(F)cc3)cc2)cc1	.	-	.	.	-	.
O=C(CCc1ccccc1)NCCc1ccc(F)cc1	-	-	-	-	-	27.2
O=C(Cn1c(=O)nc(-c2ccccc2)c2ccccc21)NCc1ccc(F)cc1	.	-	.	.	-	.
O=C(CO)NCCCOc1cccc(CN2CCCCC2)c1	.	-	.	.	.	.
COc1ccccc1NC(=O)Nc1ccncc1	-	-	-	-	-	-
O=C(NC1CCCCC1)c1ccc(CSc2nc3ccncc3n2Cc2ccccc2)cc1	.	-	.	.	-	.
SMILES	Shiga inhibitor	Tb PYK inh	LmPK inh	FBPA Giardia inh	Sm TGR block	Cycloheximide cs
O=C(Nc1ccc(Br)cc1)N1CCCCCC1	98	-	-	-	-	55
Cc1cc(S(=O)(=O)Nc2cc3c(cc2NCc2ccccc2)n(C)c(=O)n3C)ccc1F	.	-	.	.	-	.
Cc1ccccc1NC(=O)CSc1nnc(-c2ccccn2)o1	-	-	-	-	-	-
COc1ccc(/C=C/C(=O)C2(O)CCCCC2)cc1	47.3	-	-	-	-	19.3
CN(C)/C=C/C(=O)c1ccc(Cl)c([N+](=O)[O-])c1	-	-	-	-	-	21
Cc1ccccc1-n1c(SCc2csc(Nc3ccccc3)n2)nnc1-c1cccnc1	-	-	-	-	-	-
COCC(=O)Nc1ccc(Nc2ccccc2)cc1	61	-	-	-	-	-
O=C(NCCN1CCOCC1)/C(=C\c1ccc(F)cc1)NC(=O)c1ccccc1	-	-	-	.	-	-
